The source of these data is PubChem BioAssay (EPA / NIEHS).

Each structure is given as a SMILES string. Records with an inconclusive call do not appear. Active and inactive are the calls of the source. The calls were made as follows, unless noted: active = hit-call score of the fitted dose curve at least 0.9, where 1 is the maximum; inconclusive = response in the unintended direction; inactive = score below 0.9.

A short description of test [1]: ATG_TAL_CIS: Attagene CIS-FACTORIAL HepG2 Assay for human TAL Basal Promoter (AID 2282966; active = hit-call score of the fitted dose curve at least 0.9, where 1 is the maximum; inactive = score below 0.9;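 also: background control endpoint measuring basal TAL promoter reporter mRNA not a specific factor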). The settings on record: HepG2 Attagene cis-factorial TAL promoter reporter; actives raise or lower the signal. The gist of the method:
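HepG2 cells were transiently transfected with promoter-driven multiplexed reporter units and dosed for 24 h. Reporter mRNA was measured by RT-PCR with capillary electrophoresis fluorescence; bidirectional fits used DMSO as baseline, serving as a background control.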

Test [2] is described as follows: ATG_TGFb_CIS: Attagene CIS-FACTORIAL HepG2 Assay for human Transforming Growth Factor (TGF) (AID 2282967; active = hit-call score of the fitted dose curve at least 0.9, where 1 is the maximum; inactive = score below 0.9). To be noted: HepG2 Attagene CIS TGFb reporter, mRNA transcription; actives raise or lower the signal. The gist of the method:
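HepG2 cells transiently transfected with cis-promoter-driven multiplexed reporter units; 24 h compound exposure. Reporter mRNA measured by RT-PCR, 6-FAM labeling, HpaI digestion and capillary electrophoresis; bidirectional fit versus DMSO baseline.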

Test [3] is described as follows: ATG_VDRE_CIS: Attagene CIS-FACTORIAL HepG2 Assay for human Vitamin D Receptor Element (VDRE) (AID 2282968; active = hit-call score of the fitted dose curve at least 0.9, where 1 is the maximum; inactive = score below 0.9). To be noted: HepG2 VDRE cis-reporter transcription, actives raise or lower the signal. The gist of the method: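 HepG2 cells transiently transfected with cis-element reporter units, dosed 24 h; reporter mRNA measured by RT-PCR, 6-FAM labeling, HpaI digestion and capillary electrophoresis. Activity fitted bidirectionally against DMSO baseline.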

The target in test [4] is Nuclear receptor subfamily 1 group I member 3 (Homo sapiens) (UniProt Q14994). The test is described as follows: ATG_CAR_TRANS: Attagene TRANS-FACTORIAL HepG2 Assay for human Constitutive Androstane Receptor (CAR) (AID 2282969).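 Also: activators raise reporter mRNA above DMSO so AC50 marks induction.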 To be noted: HepG2 Attagene TRANS-FACTORIAL CAR reporter. The gist of the method:
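HepG2 cells transiently transfected with multiplexed GAL4-UAS reporter units expressing chimeric NR-Gal4 proteins; compound exposure 24 h. Reporter mRNA measured by RT-PCR, 6-FAM labelling, HpaI digestion and capillary electrophoresis; gain-of-signal fitted against DMSO baseline.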

Test [5] deals with Steroid hormone receptor ERR1 (Homo sapiens) (UniProt P11474). The test is described as follows: ATG_ERRa_TRANS: Attagene TRANS-FACTORIAL HepG2 Assay for human Estrogen-Related Receptor alpha (ERRa) (AID 2282971). To be noted: HepG2 Attagene TRANS reporter, ERRa transactivation. The gist of the method: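 HepG2 cells transiently transfected with multiplexed GAL4-UAS reporter units reading chimeric ERRa-Gal4 activity; 24 h compound exposure. Reporter mRNA measured by RT-PCR, 6-FAM labelling, HpaI digest and capillary electrophoresis; gain of signal fitted versus DMSO baseline.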

The target of test [6] is X-box-binding protein 1 (Homo sapiens) (UniProt P17861). The test is described as follows: ATG_Xbp1_CIS: Attagene CIS-FACTORIAL HepG2 Assay for human X-box Binding Protein 1 (XBP1) (AID 2282972; active = hit-call score of the fitted dose curve at least 0.9, where 1 is the maximum; inactive = score below 0.9). The settings on record: HepG2 XBP1 cis-element reporter, Attagene multiplex; actives raise or lower the signal. The gist of the method:
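HepG2 cells transiently transfected with cis-regulated multiple reporter transcription units; endogenous transcription factor activity measured 24 hours after chemical dosing. Reporter mRNA quantified by RT-PCR, 6-FAM primer extension, HpaI digestion and capillary electrophoresis; bidirectional fitting versus DMSO.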

Test [7] concerns the target Glucocorticoid receptor (Homo sapiens) (UniProt P04150). Nature of the test: ATG_GR_TRANS: Attagene TRANS-FACTORIAL HepG2 Assay for human Glucocorticoid Receptor (GR) (AID 2282978).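 Also: activators score as hits since higher reporter transcript over DMSO is fitted.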 To be noted: HepG2 Attagene TRANS GR reporter, mRNA transcription. The gist of the method:
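After 24 h incubation with test chemical, transfected HepG2 cells were lysed for RNA; reporter cDNA was amplified, FAM-labelled, HpaI-digested and sized on a capillary analyser. Signal gain relative to DMSO was scored.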

The target in test [8] is Bile acid receptor (Homo sapiens) (UniProt Q96RI1). The test is described as follows: ATG_FXR_TRANS: Attagene TRANS-FACTORIAL HepG2 Assay for Farnesoid X Receptor (FXR) (AID 2282979).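 Also: hits raise reporter mRNA above DMSO so AC50 marks FXR activation.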 The settings on record: HepG2 Attagene TRANS FXR-GAL4 reporter transcription. In a few lines: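 HepG2 cells transiently transfected with reporter constructs in which a chimeric FXR-GAL4 protein drives a GAL4-UAS reporter; 24 h compound exposure. Reporter mRNA measured by RT-PCR, FAM labelling, HpaI digestion and capillary electrophoresis; gain-of-signal versus DMSO.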

A short description of test [9]: ATG_M_06_TRANS: Attagene TRANS-FACTORIAL HepG2 Assay for M06 Transcription Factor (Internal Marker) (AID 2282983).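 Also: reporter transcript level by RT-PCR then capillary electrophoresis fluorescence.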 The settings on record: HepG2 Attagene TRANS M06 internal marker reporter. The gist of the method:
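HepG2 cells transiently transfected with multiplexed GAL4-UAS reporter transcription units; after 24 h compound exposure, reporter mRNA measured by RT-PCR, FAM-labelled primer extension, HpaI digestion and capillary electrophoresis. Gain-of-signal fitted versus DMSO baseline; background control readout.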

Test [10] deals with Transcriptional activator Myb (Homo sapiens) (UniProt P10242). Nature of the test: ATG_Myb_CIS: Attagene CIS-FACTORIAL HepG2 Assay for human Myeloblastosis (Myb) Proto-Oncogene Transcription Factor (AID 2282986; active = hit-call score of the fitted dose curve at least 0.9, where 1 is the maximum; inactive = score below 0.9). The settings on record: HepG2 Attagene CIS-FACTORIAL Myb reporter transcription; actives raise or lower the signal. In a few lines: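 After 24 h of compound dosing, total RNA from transfected HepG2 cells is reverse-transcribed and the reporter sequences amplified, labeled and separated by capillary electrophoresis. Values come from bidirectional fitting against DMSO.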

The target of test [11] is Estrogen receptor (Homo sapiens) (UniProt P03372). The test is described as follows: ATG_ERa_TRANS: Attagene TRANS-FACTORIAL HepG2 Assay for human Estrogen Receptor alpha (ERa) (AID 2282970). The settings on record: HepG2 Attagene TRANS ERa GAL4 reporter, mRNA. The gist of the method: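 HepG2 cells transiently transfected with multiplexed GAL4-UAS reporter units; ERa activity read via exogenous chimeric NR-Gal4 protein. After 24 hour compound exposure, reporter mRNA measured by RT-PCR with 6-FAM labelling and capillary electrophoresis; gain-of-signal fitted relative to DMSO.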

Test [12] is described as follows: ATG_GAL4_TRANS: Attagene TRANS-FACTORIAL HepG2 Assay for GAL4 (Internal Marker) (AID 2282976). To be noted: HepG2 Attagene TRANS GAL4 internal marker reporter. In a few lines:
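HepG2 cells transiently transfected with multiplexed GAL4-UAS reporter constructs were dosed for 24 h. Reporter mRNA was measured by RT-PCR, 6-FAM primer extension, HpaI digestion and capillary electrophoresis, and gain of signal was fitted relative to DMSO.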

The target of test [13] is Nuclear receptor subfamily 4 group A member 2 (Homo sapiens) (UniProt P43354). The test is described as follows: ATG_NURR1_TRANS: Attagene TRANS-FACTORIAL HepG2 Assay for human Nuclear Receptor Related Protein 1 (NURR1) (AID 2282985). To be noted: HepG2 Attagene TRANS reporter, mRNA readout. The gist of the method:
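HepG2 cells transiently transfected with GAL4-UAS reporter units and chimeric NR-Gal4 constructs; chemical exposure 24 h. Reporter mRNA quantified by RT-PCR, fluorescent labelling and capillary electrophoresis; gain of signal fitted relative to DMSO baseline.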

Test [14] deals with Nuclear respiratory factor 1 (Homo sapiens) (UniProt Q16656). The test is described as follows: ATG_NRF1_CIS: Attagene CIS-FACTORIAL HepG2 Assay for human Nuclear Respiratory Factor 1 (NRF1) Orphan Gene (AID 2282987; active = hit-call score of the fitted dose curve at least 0.9, where 1 is the maximum; inactive = score below 0.9). The settings on record: HepG2 NRF1 cis-element reporter, Attagene multiplex; actives raise or lower the signal. The gist of the method:
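Measured: fluorescent reporter-specific RT-PCR products from transfected HepG2 cells, separated by capillary electrophoresis. Exposure lasted 24 h. Analysis used bidirectional curve fitting with DMSO as negative control.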

The nature of test [15]: ATG_NFI_CIS: Attagene CIS-FACTORIAL HepG2 Assay for human Nuclear Factor I (NFI) (AID 2282989; active = hit-call score of the fitted dose curve at least 0.9, where 1 is the maximum; inactive = score below 0.9). To be noted: HepG2 cis-regulatory reporter, NFI response element transcription; actives raise or lower the signal. In a few lines: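 HepG2 cells transiently transfected with cis-element-driven multiplexed reporter transcription units, dosed for 24 h. Reporter mRNA quantified by RT-PCR, fluorescent labelling, HpaI digestion and capillary electrophoresis; bidirectional fit versus DMSO baseline.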

The target in test [16] is Oxysterols receptor LXR-beta (Homo sapiens) (UniProt P55055). The test is described as follows: ATG_LXRb_TRANS: Attagene TRANS-FACTORIAL HepG2 Assay for human Liver X Receptor beta (LXRb) (AID 2282981). To be noted: HepG2 Attagene TRANS GAL4-LXRb reporter, mRNA. In a few lines:
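HepG2 cells transiently transfected with multiple reporter transcription units carrying chimeric NR-Gal4 proteins acting on GAL4-UAS reporters; compound exposure 24 h. Reporter mRNA quantified by RT-PCR, 6-FAM labelling, HpaI digestion and capillary electrophoresis; gain of signal versus DMSO.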

A short description of test [17]: ATG_M_32_TRANS: Attagene TRANS-FACTORIAL HepG2 Assay for M32 Transcription Factor (Internal Marker) (AID 2282984). The settings on record: HepG2 Attagene TRANS M32 internal marker reporter. The gist of the method: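 HepG2 cells transiently transfected with multiple GAL4-UAS reporter transcription units, dosed for 24 hours; reporter mRNA quantified by RT-PCR, 6-FAM primer extension, HpaI digestion and capillary electrophoresis. Gain-of-signal fitted versus DMSO baseline; internal background-control marker.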

Test [18] in a line: ATG_M_19_TRANS: Attagene TRANS-FACTORIAL HepG2 Assay for M19 Transcription Factor (Internal Marker) (AID 2282974). To be noted: HepG2 Attagene TRANS-FACTORIAL M19 internal marker reporter. The gist of the method: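 Transfected HepG2 (GAL4-UAS MRTUs), 24 h compound, TriZol RNA, DNase-treated RT, reporter PCR, FAM label, HpaI digest, CE fluorescence; gain vs DMSO.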
In test [19] the target is Oxysterols receptor LXR-alpha (Homo sapiens) (UniProt Q13133). Nature of the test: ATG_LXRa_TRANS: Attagene TRANS-FACTORIAL HepG2 Assay for human Liver X Receptor alpha (LXRa) (AID 2282980). To be noted: HepG2 Attagene TRANS reporter, LXRa transactivation. In a few lines: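 HepG2 cells were transiently transfected with multiplexed reporter units driven by chimeric LXRa–GAL4 fusion proteins, then dosed for 24 h. Reporter mRNA was quantified by RT-PCR, fluorescent labelling and capillary electrophoresis; gain of signal fitted against DMSO baseline.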

Test [20] addresses Hepatocyte nuclear factor 4-alpha (Homo sapiens) (UniProt P41235). Nature of the test: ATG_HNF4a_TRANS: Attagene TRANS-FACTORIAL HepG2 Assay for human Hepatocyte Nuclear Factor 4 alpha (HNF4a) (AID 2282982). To be noted: HepG2 HNF4a transactivation reporter, mRNA readout. The gist of the method: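 HepG2 cells transiently transfected with multiplexed GAL4-UAS reporter units responsive to chimeric NR-GAL4 proteins; compound exposure 24 h. Reporter mRNA quantified by RT-PCR, 6-FAM labelling, HpaI digestion and capillary electrophoresis; gain of signal versus DMSO baseline.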

Transcriptional activator Myb (Homo sapiens), sequence (P10242 whole entry, looked up): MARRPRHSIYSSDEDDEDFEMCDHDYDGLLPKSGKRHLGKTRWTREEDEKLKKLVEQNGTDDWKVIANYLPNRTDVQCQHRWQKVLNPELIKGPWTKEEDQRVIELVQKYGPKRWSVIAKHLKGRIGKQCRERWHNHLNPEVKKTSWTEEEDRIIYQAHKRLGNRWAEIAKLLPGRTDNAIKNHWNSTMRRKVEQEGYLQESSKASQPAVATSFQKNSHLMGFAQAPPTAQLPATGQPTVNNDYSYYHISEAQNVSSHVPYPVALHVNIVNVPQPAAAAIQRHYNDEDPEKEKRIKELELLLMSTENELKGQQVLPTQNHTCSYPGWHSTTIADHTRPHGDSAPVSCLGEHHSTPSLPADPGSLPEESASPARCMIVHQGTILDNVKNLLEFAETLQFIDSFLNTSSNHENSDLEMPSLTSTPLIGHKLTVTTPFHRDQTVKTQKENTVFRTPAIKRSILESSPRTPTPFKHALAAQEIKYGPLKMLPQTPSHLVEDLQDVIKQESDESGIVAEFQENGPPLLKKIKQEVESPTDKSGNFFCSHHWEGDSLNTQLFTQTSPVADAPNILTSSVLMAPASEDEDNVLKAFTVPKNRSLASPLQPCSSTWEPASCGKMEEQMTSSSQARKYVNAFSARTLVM
X-box-binding protein 1 (Homo sapiens), sequence (P17861 whole entry, looked up): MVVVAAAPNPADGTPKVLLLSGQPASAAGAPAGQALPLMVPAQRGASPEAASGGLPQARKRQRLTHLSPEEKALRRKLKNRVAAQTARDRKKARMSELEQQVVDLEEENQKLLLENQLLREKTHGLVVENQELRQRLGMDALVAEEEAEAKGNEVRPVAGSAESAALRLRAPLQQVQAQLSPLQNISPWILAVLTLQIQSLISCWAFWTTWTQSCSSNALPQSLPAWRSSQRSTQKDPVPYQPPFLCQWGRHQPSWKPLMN
Nuclear respiratory factor 1 (Homo sapiens), sequence (Q16656 whole entry, looked up): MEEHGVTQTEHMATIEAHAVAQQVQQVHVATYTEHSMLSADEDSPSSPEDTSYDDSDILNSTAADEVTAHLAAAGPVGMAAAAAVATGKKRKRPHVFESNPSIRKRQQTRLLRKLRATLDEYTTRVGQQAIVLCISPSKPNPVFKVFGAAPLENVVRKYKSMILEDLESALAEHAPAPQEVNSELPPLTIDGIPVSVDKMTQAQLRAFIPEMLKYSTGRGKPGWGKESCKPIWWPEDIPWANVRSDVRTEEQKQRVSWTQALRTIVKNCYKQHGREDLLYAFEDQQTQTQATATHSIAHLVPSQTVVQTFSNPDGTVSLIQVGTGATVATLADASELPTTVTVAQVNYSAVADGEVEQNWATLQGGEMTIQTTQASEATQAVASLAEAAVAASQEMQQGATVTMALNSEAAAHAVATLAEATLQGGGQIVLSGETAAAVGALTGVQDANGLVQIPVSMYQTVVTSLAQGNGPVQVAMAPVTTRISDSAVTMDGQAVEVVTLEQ
Bile acid receptor (Homo sapiens), sequence (Q96RI1 whole entry, looked up, the tested form may be a part): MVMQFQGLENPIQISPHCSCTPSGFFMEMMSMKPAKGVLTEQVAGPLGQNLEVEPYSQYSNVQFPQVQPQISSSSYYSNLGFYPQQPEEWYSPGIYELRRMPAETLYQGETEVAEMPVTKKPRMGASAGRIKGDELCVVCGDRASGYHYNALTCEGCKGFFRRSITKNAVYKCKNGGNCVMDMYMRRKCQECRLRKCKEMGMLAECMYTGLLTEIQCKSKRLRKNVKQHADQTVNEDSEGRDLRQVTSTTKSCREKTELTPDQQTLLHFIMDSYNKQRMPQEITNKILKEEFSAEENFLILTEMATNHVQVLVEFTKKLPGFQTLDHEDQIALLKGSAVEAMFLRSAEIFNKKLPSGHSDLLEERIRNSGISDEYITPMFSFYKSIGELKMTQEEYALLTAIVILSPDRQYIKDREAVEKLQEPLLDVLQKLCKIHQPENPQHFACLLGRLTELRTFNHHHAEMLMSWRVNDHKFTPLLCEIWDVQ
Estrogen receptor (Homo sapiens), sequence (P03372 whole entry, looked up, the tested form may be a part): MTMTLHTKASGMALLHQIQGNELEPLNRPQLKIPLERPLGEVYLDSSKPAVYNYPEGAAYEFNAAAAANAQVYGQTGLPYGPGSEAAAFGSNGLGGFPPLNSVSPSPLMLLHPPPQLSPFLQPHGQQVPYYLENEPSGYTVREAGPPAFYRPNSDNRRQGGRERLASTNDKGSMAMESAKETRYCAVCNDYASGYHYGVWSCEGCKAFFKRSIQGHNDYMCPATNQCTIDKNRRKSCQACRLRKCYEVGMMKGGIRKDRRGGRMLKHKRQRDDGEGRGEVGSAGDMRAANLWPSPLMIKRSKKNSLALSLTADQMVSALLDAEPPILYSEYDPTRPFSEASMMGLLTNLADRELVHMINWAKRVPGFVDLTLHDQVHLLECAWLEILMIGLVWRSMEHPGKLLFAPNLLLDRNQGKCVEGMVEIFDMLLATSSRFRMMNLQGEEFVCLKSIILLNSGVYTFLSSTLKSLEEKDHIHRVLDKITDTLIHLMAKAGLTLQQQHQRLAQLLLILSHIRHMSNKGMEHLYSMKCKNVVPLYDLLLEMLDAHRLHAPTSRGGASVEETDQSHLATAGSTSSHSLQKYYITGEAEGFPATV
Nuclear receptor subfamily 4 group A member 2 (Homo sapiens), sequence (P43354 whole entry, looked up, the tested form may be a part): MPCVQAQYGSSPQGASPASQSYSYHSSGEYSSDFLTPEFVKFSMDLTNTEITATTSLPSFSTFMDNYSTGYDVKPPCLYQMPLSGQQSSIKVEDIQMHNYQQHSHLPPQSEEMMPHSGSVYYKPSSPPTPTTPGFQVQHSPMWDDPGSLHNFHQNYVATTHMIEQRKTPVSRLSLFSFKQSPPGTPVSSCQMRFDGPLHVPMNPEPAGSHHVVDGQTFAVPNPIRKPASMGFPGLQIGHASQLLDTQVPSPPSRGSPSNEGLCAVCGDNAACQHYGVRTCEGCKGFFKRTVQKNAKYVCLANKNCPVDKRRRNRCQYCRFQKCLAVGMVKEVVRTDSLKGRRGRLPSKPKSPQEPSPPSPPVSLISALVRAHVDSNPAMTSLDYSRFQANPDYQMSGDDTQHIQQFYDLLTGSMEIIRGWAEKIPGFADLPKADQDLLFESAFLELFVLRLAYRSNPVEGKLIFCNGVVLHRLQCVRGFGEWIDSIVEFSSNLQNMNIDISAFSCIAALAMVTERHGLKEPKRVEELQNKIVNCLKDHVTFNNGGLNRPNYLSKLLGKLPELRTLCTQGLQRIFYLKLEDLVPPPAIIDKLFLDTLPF
Glucocorticoid receptor (Homo sapiens), sequence (P04150 whole entry, looked up): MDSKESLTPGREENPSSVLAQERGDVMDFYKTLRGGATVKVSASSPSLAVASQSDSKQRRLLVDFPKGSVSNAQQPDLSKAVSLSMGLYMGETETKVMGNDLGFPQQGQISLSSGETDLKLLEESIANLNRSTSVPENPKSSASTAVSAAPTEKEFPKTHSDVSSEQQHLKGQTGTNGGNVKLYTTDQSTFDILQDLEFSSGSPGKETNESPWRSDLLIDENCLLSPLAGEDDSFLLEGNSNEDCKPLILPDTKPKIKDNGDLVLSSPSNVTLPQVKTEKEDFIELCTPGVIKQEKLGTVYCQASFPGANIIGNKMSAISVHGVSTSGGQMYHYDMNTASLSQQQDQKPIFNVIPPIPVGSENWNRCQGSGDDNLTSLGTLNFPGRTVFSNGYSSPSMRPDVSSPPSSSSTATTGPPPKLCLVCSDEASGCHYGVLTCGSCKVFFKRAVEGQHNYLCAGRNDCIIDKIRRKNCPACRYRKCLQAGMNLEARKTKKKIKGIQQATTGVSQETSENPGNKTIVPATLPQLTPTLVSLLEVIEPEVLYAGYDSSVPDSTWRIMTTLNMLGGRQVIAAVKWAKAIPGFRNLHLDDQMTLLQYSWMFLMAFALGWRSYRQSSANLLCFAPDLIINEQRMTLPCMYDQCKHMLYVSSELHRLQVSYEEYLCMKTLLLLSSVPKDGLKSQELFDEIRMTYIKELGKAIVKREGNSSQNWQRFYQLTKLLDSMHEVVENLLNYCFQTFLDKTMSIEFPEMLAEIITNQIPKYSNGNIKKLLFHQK
Nuclear receptor subfamily 1 group I member 3 (Homo sapiens), sequence (Q14994 whole entry, looked up, the tested form may be a part): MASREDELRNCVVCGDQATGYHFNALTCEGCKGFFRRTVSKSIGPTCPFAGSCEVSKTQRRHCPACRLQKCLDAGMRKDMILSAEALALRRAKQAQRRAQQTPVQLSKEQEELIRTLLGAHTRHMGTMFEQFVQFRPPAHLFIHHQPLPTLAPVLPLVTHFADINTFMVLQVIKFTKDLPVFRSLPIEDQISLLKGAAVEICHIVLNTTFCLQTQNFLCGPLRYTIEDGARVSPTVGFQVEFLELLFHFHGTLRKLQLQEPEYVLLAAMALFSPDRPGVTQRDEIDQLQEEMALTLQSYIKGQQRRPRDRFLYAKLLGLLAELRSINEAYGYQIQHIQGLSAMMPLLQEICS
Steroid hormone receptor ERR1 (Homo sapiens), sequence (P11474 whole entry, looked up, the tested form may be a part): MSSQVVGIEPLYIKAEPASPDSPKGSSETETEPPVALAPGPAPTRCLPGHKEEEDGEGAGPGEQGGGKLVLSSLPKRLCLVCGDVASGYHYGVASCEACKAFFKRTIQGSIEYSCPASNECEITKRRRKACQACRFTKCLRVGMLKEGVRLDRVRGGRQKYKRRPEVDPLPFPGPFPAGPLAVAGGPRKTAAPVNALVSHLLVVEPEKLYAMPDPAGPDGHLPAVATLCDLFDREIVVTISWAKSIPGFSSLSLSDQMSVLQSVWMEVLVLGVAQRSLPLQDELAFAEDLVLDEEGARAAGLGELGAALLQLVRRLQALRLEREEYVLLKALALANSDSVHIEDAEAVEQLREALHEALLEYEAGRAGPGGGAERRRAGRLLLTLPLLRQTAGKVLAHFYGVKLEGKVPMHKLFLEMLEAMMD

`CC(C)c1nnc2ccc(-c3ocnc3-c3cc(F)ccc3F)cn12`: the outcome in [1], in [2], in test [4], in test [5], in test [6] and in test [7] was inactive. In addition, the molecule was classed as inactive in [8], in test [9] and in test [10]. In addition, the AC50 in test [3] is 37.7 µM (active).

In the case of `CCCCC(CC)C(=O)OCCOCCOCCOC(=O)C(CC)CCCC` (centres undefined), the result in [1], in [2], in test [4], in test [11], in test [5] and in [6] was inactive. The molecule was called inactive in test [12], in test [7], in test [9], in [13], in test [10] and in test [14]. For the same molecule, the call in test [15] was inactive. The AC50 in [3] is 65.8 µM (active).

In the case of `C[C@@H](Oc1ccc(CNC(=O)c2cccnc2Oc2ccc3c(c2)OCO3)c(F)c1)C(=O)O`, the molecule was called inactive in test [1], in test [2], in [3], in test [4], in test [5] and in test [6]. For the same molecule, the result in test [12], in test [7], in test [8], in test [16], in test [9] and in test [17] was inactive. For the same molecule, the call in test [13], in [10], in [14] and in [15] was inactive.

With `NCC(F)(F)C(F)(F)C(F)(F)C(F)(F)F`, the molecule was classed as inactive in [1], in test [2], in test [3], in test [4], in test [11] and in test [5]. For the same molecule, the molecule was classed as inactive in test [6], in test [18], in test [12], in test [7], in [8] and in test [19]. Also, the molecule was called inactive in test [20], in test [9], in [17], in test [13], in test [10] and in [14]. For the same molecule, the molecule was classed as inactive in test [15].

What is called AC50 is the midpoint of the concentration-response curve, whichever way the signal moves.
